This is a sample that favours compounds with a hit; in the whole collection about 0.89% have one here.
AGP1 TOR yeast = yeast TOR pathway AGP1-GFP modulation; AID 2066; GFP response vs DMSO, % at 10 µM; S. cerevisiae AGP1-GFP multiplex flow cytometry, 3 h; GFP as percent of DMSO wells; 320,000 compounds, 0.02% hits;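 active = GFP response relative to DMSO above a set limit, near screen average plus 3 SD, cut at about 150% in these data; inconclusive = fewer than 70 cells counted for the yeast strain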;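 also: median GFP channel fluorescence of the gated AGP1 strain per well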
CIT2 TOR yeast = modulators of TOR pathway CIT2-GFP in S. cerevisiae; S. cerevisiae CIT2-GFP strain, flow cytometry, 3 h; 100 means same as DMSO wells; GFP response vs DMSO, % at 10 µM; 320,000 compounds, 0.065% hits; AID 2029;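 active = GFP response relative to DMSO above a set limit, near the screen mean plus 3 SD, cut at about 150% in these data; inconclusive = Fewer than 70 cells measured for a yeast strain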;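 also: ratio of well median GFP fluorescence to mean of DMSO wells on the plate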
LAP4-GFP MLPCN = modulators of TOR pathway LAP4-GFP in S. cerevisiae; S. cerevisiae LAP4-GFP multiplex, flow cytometry GFP, 3 h; median GFP as percent of DMSO wells; GFP response vs DMSO, % at 10 µM; 320,000 compounds, 0.34% hits;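 active = GFP response vs DMSO above a set limit, about the screen mean plus 3 SD, cut at about 150% in these data; inconclusive = under 70 cell events counted for the yeast strain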
MEP2-GFP yeast = modulators of TOR pathway MEP2-GFP in S. cerevisiae; S. cerevisiae MEP2-GFP strain, flow cytometry GFP, 3 h; 100% = DMSO control level; GFP response vs DMSO, % at 10 µM; 330,000 compounds, 0.51% hits;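 active = GFP response versus DMSO above a set limit, roughly screen mean plus 3 SD, cut at about 180% in these data; inconclusive = fewer than 70 cells counted for a yeast strain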;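 also: median GFP fluorescence of the barcode-gated MEP2-GFP cells per well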
RPL19A-GFP yeast = yeast TOR pathway RPL19A-GFP modulation | 330,000 compounds, 0.3% hits | S. cerevisiae RPL19A-GFP strain, flow cytometry, 3 h; stronger effect = lower value | percent response vs DMSO, % at 10 µM;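 active = percent response vs DMSO below 50%; inconclusive = fewer than 70 events counted for the yeast strain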;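 also: median channel GFP fluorescence of the barcoded RPL19A-GFP strain; lower means less RPL19A-GFP as with rapamycin TOR inhibition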
Numbers stand for hits; [ ] = remark or other dose.

Cc1cc(C(=O)CSc2nnc(-c3ccccc3)n2C)c(C)n1C was read as AGP1 TOR yeast inactive, CIT2 TOR yeast inactive, LAP4-GFP MLPCN inactive, MEP2-GFP yeast inactive and RPL19A-GFP yeast inactive.
For CCc1cc(C(=O)Cc2ccccn2)c(O)cc1O the results were AGP1 TOR yeast inactive, CIT2 TOR yeast inconclusive, LAP4-GFP MLPCN inactive, MEP2-GFP yeast 269.6[may fluoresce violet] and RPL19A-GFP yeast inactive.
CCOC(=O)c1c(C)oc2c1C(=O)c1ccccc1C2=O was read as AGP1 TOR yeast inactive, CIT2 TOR yeast inactive, LAP4-GFP MLPCN inactive, MEP2-GFP yeast inactive and RPL19A-GFP yeast inactive.
Screening O=S(=O)(c1ccc(Cl)cc1)c1cnc(-c2cccnc2)nc1-c1ccccc1 returned AGP1 TOR yeast inconclusive, CIT2 TOR yeast inconclusive, LAP4-GFP MLPCN inactive, MEP2-GFP yeast 221[may fluoresce violet] and RPL19A-GFP yeast inactive.
`O=c1cc(/N=C/c2coc3cc(Br)ccc3c2=O)[nH]c(=S)[nH]1` gave AGP1 TOR yeast inactive, CIT2 TOR yeast inactive, LAP4-GFP MLPCN inactive, MEP2-GFP yeast inactive and RPL19A-GFP yeast inactive.
For O=C1c2ccccc2C(=O)c2c([N+](=O)[O-])ccc(O)c21 the results were AGP1 TOR yeast inactive, CIT2 TOR yeast inactive, LAP4-GFP MLPCN 154, MEP2-GFP yeast inactive and RPL19A-GFP yeast inactive.
`CCCc1c(C(=O)Nc2ccc(OC)cc2)cnn1-c1ccccc1` gave AGP1 TOR yeast inconclusive, CIT2 TOR yeast inconclusive, LAP4-GFP MLPCN inactive, MEP2-GFP yeast 208[may fluoresce violet] and RPL19A-GFP yeast 42[may fluoresce violet].
`CCn1c(-c2c[nH]c3ccccc23)n[nH]c1=S` gave AGP1 TOR yeast inactive, CIT2 TOR yeast inconclusive, LAP4-GFP MLPCN inactive, MEP2-GFP yeast 184.7[may fluoresce violet] and RPL19A-GFP yeast inactive.
`Cc1cccc(SCC(=O)Nc2ccc3c(c2)OCCO3)c1` gave AGP1 TOR yeast inactive, CIT2 TOR yeast 174[may fluoresce green], LAP4-GFP MLPCN inactive, MEP2-GFP yeast inactive and RPL19A-GFP yeast inactive.
Screening CC1CC(C)CN(CCCNC(=O)c2cc3c(=O)[nH]c4ccccc4c3n2C)C1 (stereo not given) returned AGP1 TOR yeast inactive, CIT2 TOR yeast inactive, LAP4-GFP MLPCN inactive, MEP2-GFP yeast inactive and RPL19A-GFP yeast inactive.
For Cc1ccc(-n2ncc(C#N)c2/N=C/N(C)C)cc1 the results were AGP1 TOR yeast inactive, CIT2 TOR yeast inactive, LAP4-GFP MLPCN 158, MEP2-GFP yeast 267 and RPL19A-GFP yeast inactive.
For O=C(O)c1cnn(-c2nc(-c3ccc(Br)cc3)cs2)c1C(F)(F)F the results were AGP1 TOR yeast inactive, CIT2 TOR yeast inactive, LAP4-GFP MLPCN inactive, MEP2-GFP yeast inactive and RPL19A-GFP yeast inactive.
COc1ccc(NC(=O)c2ccccc2NC(=O)c2ccccc2)cc1 was read as AGP1 TOR yeast inactive, CIT2 TOR yeast inactive, LAP4-GFP MLPCN inactive, MEP2-GFP yeast 190 and RPL19A-GFP yeast inactive.
`Cc1nc2ccccc2c(=O)n1/N=C/c1ccc([N+](=O)[O-])o1` gave AGP1 TOR yeast inactive, CIT2 TOR yeast inactive, LAP4-GFP MLPCN 166, MEP2-GFP yeast inactive and RPL19A-GFP yeast inactive.
O=C(Nc1ccc2c(c1)OCCO2)NC12CC3CC(CC(C3)C1)C2 was read as AGP1 TOR yeast inactive, CIT2 TOR yeast inactive, LAP4-GFP MLPCN inactive, MEP2-GFP yeast inactive and RPL19A-GFP yeast inactive.
Screening COC(CN(C(=O)CCl)C(C(=O)NC1CCCCC1)c1ccc(Cl)cc1)OC (stereo not given) returned AGP1 TOR yeast inactive, CIT2 TOR yeast inactive, LAP4-GFP MLPCN inactive, MEP2-GFP yeast inactive and RPL19A-GFP yeast inactive.
O=C1c2cccc3cccc(c23)C(=O)N1c1nccs1 was read as AGP1 TOR yeast inactive, CIT2 TOR yeast inactive, LAP4-GFP MLPCN inactive, MEP2-GFP yeast inactive and RPL19A-GFP yeast inactive.
`CN(C)C(C(=O)NC1CCCCC1)c1ccc(Cl)cc1` (stereo not given) gave AGP1 TOR yeast inconclusive, CIT2 TOR yeast inconclusive, LAP4-GFP MLPCN inconclusive, MEP2-GFP yeast inconclusive and RPL19A-GFP yeast 13.4[may fluoresce violet].
`O=C(NC(=S)Nc1ccc2oc(-c3cccnc3)nc2c1)c1cccc(Cl)c1` gave CIT2 TOR yeast inconclusive, LAP4-GFP MLPCN inactive, MEP2-GFP yeast 226[may fluoresce violet] and RPL19A-GFP yeast inactive.
Screening Nc1c(C(=O)Nc2ccccc2)c2nc3ccccc3nc2n1CCCN1CCOCC1 returned AGP1 TOR yeast inconclusive, CIT2 TOR yeast inconclusive, LAP4-GFP MLPCN inactive, MEP2-GFP yeast inactive and RPL19A-GFP yeast 42[may fluoresce violet].
Screening COc1cccc(C2NC(=O)NC(O)(C(F)(F)F)C2C(=O)c2cccnc2)c1OC (stereo not given) returned AGP1 TOR yeast inactive, CIT2 TOR yeast inconclusive, LAP4-GFP MLPCN inactive, MEP2-GFP yeast 203[may fluoresce violet] and RPL19A-GFP yeast inactive.
O=C(CC(=O)NC1CCCCC1)N/N=C/c1ccc(Cl)cc1 was read as AGP1 TOR yeast inactive, CIT2 TOR yeast inconclusive, LAP4-GFP MLPCN inactive, MEP2-GFP yeast 230.4[may fluoresce violet] and RPL19A-GFP yeast inactive.
`Cc1cc(O)c2c(-c3ccccc3)cc(=O)oc2c1` gave AGP1 TOR yeast inconclusive, CIT2 TOR yeast inconclusive, LAP4-GFP MLPCN inactive, MEP2-GFP yeast 266[may fluoresce violet] and RPL19A-GFP yeast 45[may fluoresce violet].
Screening CC(=O)Nc1ccc(S(=O)(=O)NCCc2cn3nc(C)c(C)nc3n2)cc1 returned AGP1 TOR yeast inactive, CIT2 TOR yeast inactive, LAP4-GFP MLPCN inactive, MEP2-GFP yeast inactive and RPL19A-GFP yeast inactive.
COc1ccc(N2C(=O)C(Cl)=C(Nc3ccc(OC)cc3OC)C2=O)cc1 was read as AGP1 TOR yeast inactive, CIT2 TOR yeast inactive, LAP4-GFP MLPCN inactive, MEP2-GFP yeast inactive and RPL19A-GFP yeast inactive.
Screening COC(=O)c1sccc1NC(=O)CC1C(=O)NCCN1C(=O)Nc1ccc(C(F)(F)F)cc1 (stereo not given) returned AGP1 TOR yeast inactive, CIT2 TOR yeast inactive, LAP4-GFP MLPCN inactive, MEP2-GFP yeast inactive and RPL19A-GFP yeast inactive.
For OC(COc1ccccc1)CN1CCCCCC1 (stereo not given) the results were AGP1 TOR yeast inactive, CIT2 TOR yeast inactive, LAP4-GFP MLPCN inactive, MEP2-GFP yeast inactive and RPL19A-GFP yeast inactive.
`COc1ccc(NC(=O)CCS(=O)(=O)c2ccc3c(c2)CCN3C(C)=O)cc1` gave AGP1 TOR yeast inconclusive, CIT2 TOR yeast inconclusive, LAP4-GFP MLPCN inactive, MEP2-GFP yeast inactive and RPL19A-GFP yeast 19[may fluoresce violet].
For Cc1cccc(CC2S/C(=N/N=C/c3ccco3)N(c3ccccc3)C2=O)c1 (stereo not given) the results were AGP1 TOR yeast inactive, CIT2 TOR yeast inactive, LAP4-GFP MLPCN inactive, MEP2-GFP yeast inactive and RPL19A-GFP yeast inactive.
Cc1cc(=O)oc2cc(OCC(=O)OC(C)C(=O)NC3CCCC3)ccc12 (stereo not given) was read as AGP1 TOR yeast inactive, CIT2 TOR yeast inactive, LAP4-GFP MLPCN inactive, MEP2-GFP yeast inactive and RPL19A-GFP yeast inactive.
`O=S(=O)(/N=C(/c1ccccc1)N1CCOCC1)c1ccc(F)cc1` gave AGP1 TOR yeast inconclusive, CIT2 TOR yeast inconclusive, LAP4-GFP MLPCN inactive, MEP2-GFP yeast 232[may fluoresce violet] and RPL19A-GFP yeast 37[may fluoresce violet].
Screening CCn1cc(S(=O)(=O)CC(=O)Nc2ccc3c(c2)OCCO3)c2ccccc21 returned AGP1 TOR yeast inconclusive, CIT2 TOR yeast inconclusive, LAP4-GFP MLPCN inactive, MEP2-GFP yeast 226[may fluoresce violet] and RPL19A-GFP yeast 23[may fluoresce violet].
`O=C(O)c1ccc(-c2nc(-c3ccccc3)c(-c3cccs3)[nH]2)cc1` gave AGP1 TOR yeast inactive, CIT2 TOR yeast inactive, LAP4-GFP MLPCN inactive, MEP2-GFP yeast inactive and RPL19A-GFP yeast inactive.
